Laboratory results: PubChem BioAssay (NCI)
Compounds without any hit were thinned out: in the full panel of roughly 79,000, 15% have a hit. Active and inactive are the calls of the source. Rule as the data show it: active = growth inhibition above about 70%; inactive = the rest. Where a SMILES comes first, the peptide text is derived from it. The star is where a group is joined. Cbz = O=C(OCc1ccccc1)*

Experiments:
[1] = NCI Yeast Anticancer Drug Screen. Data for the rad50 strain (AID 155);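 also: 0% = growth of vehicle-only cultures of the same strain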; settings: S. cerevisiae rad50 strain growth inhibition, active compounds read high; at 50.0 µM unless noted
Summary of the method: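 Compounds were tested on a yeast strain with an engineered DNA damage repair alteration; the reported value is growth inhibition normalised to vehicle treatment.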

[2] = NCI Yeast Anticancer Drug Screen. Data for the mec2-1 strain (AID 157); settings: S. cerevisiae mec2-1 strain, active compounds read high; at 50.0 µM unless noted
Summary of the method: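 Test agents were screened against the mec2-1 yeast strain, with defined DNA repair or cell cycle alteration. Growth was scored as inhibition against vehicle-only controls.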

[3] = NCI Yeast Anticancer Drug Screen. Data for the sgs1 mgt1 strain (AID 161);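 also: 0% = growth of cultures given vehicle only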; settings: S. cerevisiae sgs1 mgt1 strain, active compounds read high; at 50.0 µM unless noted
Summary of the method: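 Genetically altered yeast, compound exposure, growth inhibition relative to vehicle.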

[4] = NCI Yeast Anticancer Drug Screen. Data for the cln2 rad14 strain (AID 165);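 also: 0% = growth equal to vehicle treated cultures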; settings: S. cerevisiae cln2 rad14 strain, active compounds read high; at 50.0 µM unless noted
Summary of the method: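 Growth of compound-exposed yeast (cln2 rad14 genotype) measured and expressed as inhibition relative to vehicle.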

[5] = NCI Yeast Anticancer Drug Screen. Data for the bub3 strain (AID 167); settings: S. cerevisiae bub3 mutant strain, active compounds read high; at 50.0 µM unless noted
Summary of the method: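 Growth of a checkpoint-deficient yeast mutant is measured after compound exposure. Values represent inhibition relative to vehicle.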

[6] = NCI Yeast Anticancer Drug Screen. Data for the mlh1 rad18 strain (AID 175); settings: S. cerevisiae mlh1 rad18 strain growth inhibition, active compounds read high; at 50.0 µM unless noted
Summary of the method: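 In this whole-cell yeast screen, a strain with altered DNA damage repair is challenged with compound, and its growth is measured against matched vehicle-treated controls.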

Measured: growth inhibition

CCCc1ccc(C)c(Br)c1
inactive: [1] 26.4% | [2] 15.8% | [3] 0.9% | [4] -9.95% | [5] 1.3% | [6] 3.3%

COC(=O)C(=O)C(C#N)c1ccccc1Cl (stereo not given)
inactive: [1] 3.45% | [2] -17.2% | [3] 0.35% | [4] 0.5% | [5] -5.75% | [6] 5.15%

Nc1nc2cc3nc(N)c(N)nc3cc2nc1N
inactive: [1] -6.4% | [2] 14.7% | [3] 13.1% | [4] 34.9% | [5] 13.2% | [6] 15.1%

C=CC(=O)OCCOCCCC
inactive: [1] 8.75% | [2] 5.4% | [3] -4.7% | [4] -21.9% | [5] -15.1% | [6] 4.85%

OCCCC(O)CCC(O)CCC(O)CCCO (stereo not given)
inactive: [1] -4% | [2] -20.1% | [3] 9.15% | [4] 9.5% | [5] -22.8% | [6] 5.15%

O=[N+]([O-])c1cc(C(Nc2nncs2)Nc2nncs2)ccc1Cl
inactive: [1] 12.6% | [2] 8.25% | [3] 43.9% | [4] 11% | [5] 2.5% | [6] 46.6%

Cc1ccc(NC(=O)ON(C)C)cc1
inactive: [1] -1.65% | [2] 11.7% | [3] 8.25% | [4] -81.5% | [5] -18.9% | [6] -24.2%

O=c1c2cncnc2sc2nc3ccccc3n12
inactive: [1] 16.1% | [2] -9.55% | [3] 28.3% | [4] 11.9% | [5] 15.3% | [6] 23.4%

c1ccc(Cc2cncc(Cc3ccccc3)c2)cc1
inactive: [1] -22.5% | [2] 1.95% | [3] 6.85% | [4] -58.6% | [5] 55.5% | [6] 9.1%

CCOC(=O)COc1cc2c(cc1C(CC)c1ccc(OC)cc1)OCO2 (stereo not given)
inactive: [1] -14.9% | [2] -17.6% | [3] -12.1% | [4] -20.1% | [5] 16.4% | [6] -9.5%

C[C@]12CCC(=O)C=C1CC[C@@H]1[C@@H]2C(=O)C[C@]2(C)/C(=C\C(=O)O)CC[C@@H]12
inactive: [1] -1% | [2] -19.1% | [3] 5.7% | [4] -48.1% | [5] -4.5% | [6] 2.55%

O=C(Nc1ccccc1)c1cc(S(=O)(=O)Nc2n[nH]c(=O)[nH]2)c(SSc2cc(Cl)c(C(=O)Nc3ccccc3)cc2S(=O)(=O)Nc2n[nH]c(=O)[nH]2)cc1Cl
inactive: [1] 18.8% | [2] 22.7% | [3] -8.5% | [4] -6.35% | [5] -2.25% | [6] 25.4%

CC(Nc1ncc2c(n1)-c1ccccc1OC2)C(=O)O (stereo not given)
inactive: [1] -2.45% | [2] 2.1% | [3] -11.4% | [4] -7.8% | [5] -31.4% | [6] 16.3%

CC(C)(CBr)CC(=O)NC1CCCCC1
inactive: [1] -22% | [2] 5.8% | [3] 3.3% | [4] 1.8% | [5] 10.2% | [6] 50%

COc1ccccc1/C=C1\C(=O)N(C(=O)c2ccc(NC(C)=O)cc2)N=C1C
inactive: [1] 1.6% | [2] -27.1% | [3] -34.8% | [4] -3.2% | [5] -23.9% | [6] -26.1%

CN(C)C(=S)/N=c1\ssc(=S)n1Cc1ccccn1
inactive: [1] 3.05% | [2] -11.9% | [3] 1.8% | [4] 22.1% | [5] -9.55% | [6] -10.9%

NC(=O)C(Cc1ccccc1)NC(=O)C(Cc1ccccc1)NC(=O)C(Cc1ccccc1)NC(=O)OCc1ccccc1 (stereo not drawn) (Cbz-Phe-Phe-Phe-NH2; configuration not given here)
inactive: [1] 25.6% | [2] 7.8% | [3] 17.6% | [4] -12% | [5] -5.2% | [6] 21.9%

O=C1NC(=O)[C@@]2(CC[C@@H](O)C2)c2ccncc21
inactive: [1] 3.55% | [2] -42.6% | [3] -10.2% | [4] 16.4% | [5] -33.2% | [6] -86.5%

CN1C(=O)N(C2CCCCC2)C(=O)C(C)(CN2CCCCC2)C1=O (stereo not given)
inactive: [1] 12.7% | [2] 14.1% | [3] 12.2% | [4] 17.6% | [5] -5.25% | [6] 12.2%

C1COC2SC3=C(SC(=C4SC5=C(SCCS5)S4)S3)SC2O1 (stereo not given)
inactive: [1] 3.05% | [2] -2.05% | [3] 19.2% | [4] -5.6% | [5] 8.85% | [6] 6.9%

CN(CC#CC#CCN(C)c1ccccc1)c1ccccc1
inactive: [1] -14.2% | [2] -28.1% | [3] -13.6% | [4] -27% | [5] -35.2% | [6] -20.1%

Oc1ccc(-c2c3ccccc3c(-c3ccc(O)cc3)c3ccccc23)cc1
inactive: [1] -0.85% | [2] -9.6% | [3] -31.6% | [4] -7.2% | [5] -9.15% | [6] 1.15%

O=C(O)CCNc1ccc(Cl)cc1[N+](=O)[O-]
inactive: [1] 25.8% | [2] 26.8% | [3] 30.4% | [4] 16.1% | [5] 34.9% | [6] 25.8%

S=C(NCc1cccc(Cl)c1)Nc1ccccc1
inactive: [1] -4.65% | [2] 27.9% | [3] 14.2% | [4] -24.9% | [5] 29.6% | [6] 24.4%

O=C(CC1(O)C(=O)Nc2ccc(Br)cc21)c1ccc2c(c1)OCO2 (stereo not given)
inactive: [1] 2.7% | [2] 5.35% | [3] 11.4% | [4] -6.5% | [5] 36.5% | [6] -1.15%

CCCC(c1ccc(N(C)C)cc1)c1ccc(N(C)C)cc1
inactive: [1] -5% | [2] -22% | [3] -2.75% | [4] 16.6% | [5] 29.3% | [6] -30%

Cc1cc(S(=O)(=O)Nc2n[nH]c(N)n2)c(S)cc1Cl
inactive: [1] 11.4% | [2] 7.45% | [3] -6.65% | [4] -4.6% | [5] 1.1% | [6] 12.8%

COc1ccc(C2=NC(CO)[C@H](c3ccccc3)O2)cc1OC (stereo not given in full)
inactive: [1] 2.35% | [2] -13.2% | [3] 8.05% | [4] 17.4% | [5] -3.75% | [6] -7.15%

CCOC(=O)CC(C#N)(C#N)CC(=O)OCC
inactive: [1] 4.15% | [2] 21.3% | [3] 5.85% | [4] -0.1% | [5] 26.8% | [6] -0.55%

COc1ccc2[nH]c3ccccc3c(=O)c2c1
inactive: [1] 12.6% | [2] -3.2% | [3] 8.8% | [4] -66.4% | [5] 3% | [6] -6.65%

N/N=C1\C(=O)N(c2ccc(Cl)c(Cl)c2)C(=O)C1C(=O)Nc1ccc(Cl)c(Cl)c1 (stereo not given)
inactive: [1] -7.35% | [2] -19.4% | [3] -20.6% | [4] -16.4% | [5] -29.6% | [6] -31.1%

C=C1CC(c2ccccc2)(c2cccs2)OC1=O (stereo not given)
active: [2] 93.6% | [3] 96.2% | [5] 90.5% | [6] 90.7%
inactive: [1] 67.7% | [4] 14.3%

c1ccc(NN(Cc2cnccn2)c2ccccc2)cc1
inactive: [1] 9.75% | [2] -2.65% | [3] -24.9% | [4] -29.9% | [5] -56.5% | [6] -12%

Nc1ncnc(Nc2ccc(Cl)cc2Cl)n1
inactive: [1] 5.05% | [2] -11.7% | [3] 5.75% | [4] 1.85% | [5] 5.25% | [6] -7.05%

Cc1ccc(O)c(C=NCCN=Cc2cc(C)ccc2O)c1.[Zn]
inactive: [1] -14.4% | [2] 8.6% | [3] 0.05% | [4] -13% | [5] -43.1% | [6] -32.4%

COc1ccc(C)cc1S(=O)(=O)c1ccc(Cl)cc1[N+](=O)[O-]
inactive: [1] -2.55% | [2] -11.1% | [3] 2% | [4] -12.7% | [5] 2.25% | [6] -25.1%

c1ccc2c(c1)C(=NCCCN1CCCCCCC1)c1cccn1-2
inactive: [1] 23.5% | [2] 9.95% | [3] 29.1% | [4] -2.7% | [5] 23.1% | [6] 25.4%

CCCCC(C(=O)CCC(=O)Nc1ccc(Cl)c(Cl)c1)C(=O)C(C)C (stereo not given)
inactive: [1] -7% | [2] -18.8% | [3] 19.1% | [4] -0.3% | [5] 8.4% | [6] -2.4%

CNc1cc([N+](=O)[O-])ccc1Br
inactive: [1] 10.2% | [2] 4.2% | [3] -1.1% | [4] -2.95% | [5] 7.5% | [6] -14.9%

CC1(C)OC2OC3C(Br)C(=O)OC3C2O1 (stereo not given)
inactive: [1] 14.8% | [2] -8.45% | [3] 24.7% | [4] 9.65% | [5] 24.1% | [6] 26.2%
